The campaign covered roughly 5,500 compounds. About 2,000 (36%) were called active. Inconclusive results (about 18%) are left out. Cut-off read from the data, not from the text of the source: active = normalized growth mostly below about 0.91 (no sharp cut-off); inconclusive = no clear call, values can overlap the other calls; inactive = mostly above about 0.92. The list shows a part of the results.
Test: chemical genetic growth profiling, strain panel (AID 1159580);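 note: tested at 20 µM; growth read once vehicle control cultures reached saturation at 30 °C; 1 = growth at the plate median or of vehicle wells; lower values mean less growth of the strain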
Conditions: growth OD

Measured: normalized growth

CC(=O)O[C@H]1CC[C@@]2(C)C(=CC(=O)C3C4CCC(C(C)CCCC(C)C)[C@@]4(C)CCC32)C1 (stereo not given in full)
inactive: S. cerevisiae deletion strains, locus YAL013W, strain DEP1, hits give low values 1.01 | S. cerevisiae deletion strains, locus YAL021C, strain ccr4, hits give low values 0.992 | S. cerevisiae deletion strains, locus YAL026C, strain drs2, hits give low values 1.02 | S. cerevisiae deletion strains, locus YAL030W, strain snc1, hits give low values 0.992 | S. cerevisiae deletion strains, locus YBL061C, strain skt5, hits give low values 0.988 | S. cerevisiae deletion strains, locus YBR009C, strain hhf1, hits give low values 1.01 | S. cerevisiae deletion strains, locus YBR021W, strain FUR4, hits give low values 0.999 | S. cerevisiae deletion strains, locus YBR023C, strain chs3, hits give low values 0.985 | S. cerevisiae deletion strains, locus YBR171W, strain sec66, hits give low values 0.996 | S. cerevisiae deletion strains, locus YBR229C, strain ROT2, hits give low values 1 | S. cerevisiae deletion strains, locus YBR231C, strain swc5, hits give low values 1.02 | S. cerevisiae deletion strains, locus YBR279W, strain paf1, hits give low values 0.996 | S. cerevisiae deletion strains, locus YCL011C, strain gbp2, hits give low values 0.994 | S. cerevisiae deletion strains, locus YCL016C, strain dcc1, hits give low values 0.99 | S. cerevisiae deletion strains, locus YCL029C, strain bik1, hits give low values 0.986 | S. cerevisiae deletion strains, locus YCL061C, strain MRC1, hits give low values 1 | S. cerevisiae deletion strains, locus YCL069W, strain vba3, hits give low values 0.997 | S. cerevisiae deletion strains, locus YCR088W, strain abp1, hits give low values 0.995 | S. cerevisiae deletion strains, locus YDL005C, strain med2, hits give low values 0.971 | S. cerevisiae deletion strains, locus YDL035C, strain GPR1, hits give low values 1.02 | S. cerevisiae deletion strains, locus YDL040C, strain nat1, hits give low values 0.991 | S. cerevisiae deletion strains, locus YDL074C, strain BRE1, hits give low values 1.04 | S. cerevisiae deletion strains, locus YDL101C, strain DUN1, hits give low values 1 | S. cerevisiae deletion strains, locus YDL185W, strain tfp1, hits give low values 1.02 | S. cerevisiae deletion strains, locus YDL192W, strain arf1, hits give low values 1 | S. cerevisiae deletion strains, locus YDR001C, strain nth1, hits give low values 0.99 | S. cerevisiae deletion strains, locus YDR069C, strain doa4, hits give low values 0.992 | S. cerevisiae deletion strains, locus YDR101C, strain arx1, hits give low values 1 | S. cerevisiae deletion strains, locus YDR137W, strain rgp1, hits give low values 1.01 | S. cerevisiae deletion strains, locus YDR150W, strain NUM1, hits give low values 0.998 | S. cerevisiae deletion strains, locus YDR159W, strain sac3, hits give low values 1.01 | S. cerevisiae deletion strains, locus YDR162C, strain NBP2, hits give low values 1.01 | S. cerevisiae deletion strains, locus YDR195W, strain ref2 0.977 | S. cerevisiae deletion strains, locus YDR297W, strain sur2, hits give low values 0.995 | S. cerevisiae deletion strains, locus YDR318W, strain mcm21, hits give low values 0.978 | S. cerevisiae deletion strains, locus YDR334W, strain swr1, hits give low values 0.994 | S. cerevisiae deletion strains, locus YDR335W, strain msn5, hits give low values 0.993 | S. cerevisiae deletion strains, locus YDR388W, hits give low values 0.979 | S. cerevisiae deletion strains, locus YDR392W, strain spt3, hits give low values 0.944 | S. cerevisiae deletion strains, locus YDR502C, strain sam2, hits give low values 1 | S. cerevisiae deletion strains, locus YEL003W, strain gim4, hits give low values 1.01 | S. cerevisiae deletion strains, locus YEL037C, strain rad23, hits give low values 0.994 | S. cerevisiae deletion strains, locus YEL061C, strain CIN8 (second series), hits give low values 0.995 | S. cerevisiae deletion strains, locus YEL061C, strain CIN8, hits give low values 1 | S. cerevisiae deletion strains, locus YER015W, strain faa2, hits give low values 0.996 | S. cerevisiae deletion strains, locus YER016W, strain bim1, hits give low values 0.989 | S. cerevisiae deletion strains, locus YER110C, hits give low values 0.982 | S. cerevisiae deletion strains, locus YER111C, strain swi4, hits give low values 0.999 | S. cerevisiae deletion strains, locus YER155C, strain BEM2 (second series), hits give low values 1.01 | S. cerevisiae deletion strains, locus YER155C, strain BEM2, hits give low values 1.01 | S. cerevisiae deletion strains, locus YER167W, strain BCK2, hits give low values 1.01 | S. cerevisiae deletion strains, locus YFR010W, strain ubp6, hits give low values 1.01 | S. cerevisiae deletion strains, locus YGL078C, strain dbp3, hits give low values 1.02 | S. cerevisiae deletion strains, locus YGL086W, strain mad1, hits give low values 1.01 | S. cerevisiae deletion strains, locus YGL167C, strain pmr1, hits give low values 0.993 | S. cerevisiae deletion strains, locus YGL173C, strain kem1, hits give low values 0.978 | S. cerevisiae deletion strains, locus YGL227W, strain vid30, hits give low values 0.984 | S. cerevisiae deletion strains, locus YGL240W, strain doc1, hits give low values 1.01 | S. cerevisiae deletion strains, locus YGL248W, strain PDE1, hits give low values 0.987 | S. cerevisiae deletion strains, locus YGL253W, strain hxk2, hits give low values 0.993 | S. cerevisiae deletion strains, locus YGR135W, strain pre9, hits give low values 0.984 | S. cerevisiae deletion strains, locus YGR252W, strain gcn5, hits give low values 1.07 | S. cerevisiae deletion strains, locus YHR013C, strain ard1, hits give low values 0.994 | S. cerevisiae deletion strains, locus YHR027C, strain rpn1, hits give low values 0.994 | S. cerevisiae deletion strains, locus YHR030C, strain SLT2, hits give low values 1 | S. cerevisiae deletion strains, locus YHR079C, strain IRE1 (second series), hits give low values 0.991 | S. cerevisiae deletion strains, locus YHR094C, strain hxt1, hits give low values 0.975 | S. cerevisiae deletion strains, locus YHR129C, strain ARP1, hits give low values 0.999 | S. cerevisiae deletion strains, locus YHR142W, strain chs7, hits give low values 0.979 | S. cerevisiae deletion strains, locus YHR200W, strain rpn10, hits give low values 0.985 | S. cerevisiae deletion strains, locus YIL066C, strain RNR3, hits give low values 1 | S. cerevisiae deletion strains, locus YIL073C, strain SPO22, hits give low values 1.03 | S. cerevisiae deletion strains, locus YIL125W, strain kgd1, hits give low values 1.01 | S. cerevisiae deletion strains, locus YIR030C, strain dcg1, hits give low values 0.989 | S. cerevisiae deletion strains, locus YJL092W, strain hpr5, hits give low values 0.99 | S. cerevisiae deletion strains, locus YJL095W, strain BCK1 (second series), hits give low values 0.982 | S. cerevisiae deletion strains, locus YJL095W, strain BCK1, hits give low values 1.01 | S. cerevisiae deletion strains, locus YJL115W, strain asf1, hits give low values 0.981 | S. cerevisiae deletion strains, locus YJL129C, strain trk1, hits give low values 0.989 | S. cerevisiae deletion strains, locus YJL134W, strain LCB3, hits give low values 1.01 | S. cerevisiae deletion strains, locus YJL154C, strain vps35, hits give low values 0.999 | S. cerevisiae deletion strains, locus YJL164C, strain tpk1, hits give low values 1 | S. cerevisiae deletion strains, locus YJL166W, strain qcr8, hits give low values 0.998 | S. cerevisiae deletion strains, locus YJL168C, strain set2, hits give low values 0.976 | S. cerevisiae deletion strains, locus YJL187C, strain SWE1 (second series), hits give low values 1.01 | S. cerevisiae deletion strains, locus YJL187C, strain SWE1, hits give low values 0.991 | S. cerevisiae deletion strains, locus YJR043C, strain POL32, hits give low values 1.01 | S. cerevisiae deletion strains, locus YJR075W, strain HOC1, hits give low values 1 | S. cerevisiae deletion strains, locus YKL009W, strain mrt4, hits give low values 1.04 | S. cerevisiae deletion strains, locus YKL068W, hits give low values 1 | S. cerevisiae deletion strains, locus YKL085W, strain MDH1 (second series), hits give low values 1 | S. cerevisiae deletion strains, locus YKL085W, strain MDH1, hits give low values 1 | S. cerevisiae deletion strains, locus YKL160W, strain elf1, hits give low values 0.996 | S. cerevisiae deletion strains, locus YKR001C, strain vps1, hits give low values 1.03 | S. cerevisiae deletion strains, locus YKR026C, strain gcn3, hits give low values 0.994 | S. cerevisiae deletion strains, locus YKR091W, strain srl3, hits give low values 0.994 | S. cerevisiae deletion strains, locus YLL001W, strain dnm1, hits give low values 0.984 | S. cerevisiae deletion strains, locus YLL026W, hits give low values 1 | S. cerevisiae deletion strains, locus YLL041C, strain sdh2, hits give low values 0.993 | S. cerevisiae deletion strains, locus YLR027C, strain aat2, hits give low values 1 | S. cerevisiae deletion strains, locus YLR039C, strain RIC1, hits give low values 1.03 | S. cerevisiae deletion strains, locus YLR058C, strain SHM2, hits give low values 0.999 | S. cerevisiae deletion strains, locus YLR102C, strain apc9, hits give low values 0.975 | S. cerevisiae deletion strains, locus YLR221C, strain rsa3, hits give low values 0.983 | S. cerevisiae deletion strains, locus YLR258W, strain gsy2, hits give low values 1.01 | S. cerevisiae deletion strains, locus YLR262C, strain YPT6 (second series), hits give low values 0.996 | S. cerevisiae deletion strains, locus YLR262C, strain YPT6, hits give low values 1.02 | S. cerevisiae deletion strains, locus YLR268W, strain sec22, hits give low values 1.02 | S. cerevisiae deletion strains, locus YLR320W, strain mms22, hits give low values 0.991 | S. cerevisiae deletion strains, locus YLR330W, strain CHS5, hits give low values 1 | S. cerevisiae deletion strains, locus YLR342W, strain FKS1 (second series), hits give low values 1.03 | S. cerevisiae deletion strains, locus YLR342W, strain FKS1, hits give low values 0.993 | S. cerevisiae deletion strains, locus YLR357W, strain rsc2, hits give low values 0.983 | S. cerevisiae deletion strains, locus YLR370C, strain arc18, hits give low values 0.994 | S. cerevisiae deletion strains, locus YLR371W, strain rom2, hits give low values 0.977 | S. cerevisiae deletion strains, locus YLR384C, strain iki3, hits give low values 0.971 | S. cerevisiae deletion strains, locus YLR418C, strain cdc73, hits give low values 1.02 | S. cerevisiae deletion strains, locus YML016C, strain PPZ1, hits give low values 1 | S. cerevisiae deletion strains, locus YML032C, strain rad52, hits give low values 0.985 | S. cerevisiae deletion strains, locus YML120C, strain ndi1, hits give low values 0.997 | S. cerevisiae deletion strains, locus YML124C, strain tub3, hits give low values 0.988 | S. cerevisiae deletion strains, locus YMR058W, strain fet3, hits give low values 1 | S. cerevisiae deletion strains, locus YMR078C, strain ctf18, hits give low values 0.988 | S. cerevisiae deletion strains, locus YMR125W, strain sto1, hits give low values 0.997 | S. cerevisiae deletion strains, locus YMR129W, hits give low values 0.989 | S. cerevisiae deletion strains, locus YMR205C, strain PFK2, hits give low values 0.993 | S. cerevisiae deletion strains, locus YMR223W, strain ubp8, hits give low values 0.983 | S. cerevisiae deletion strains, locus YMR231W, strain pep5, hits give low values 1 | S. cerevisiae deletion strains, locus YMR307W, strain GAS1, hits give low values 1.07 | S. cerevisiae deletion strains, locus YNL067W, strain RPL9B, hits give low values 1.01 | S. cerevisiae deletion strains, locus YNL071W, strain lat1, hits give low values 0.994 | S. cerevisiae deletion strains, locus YNL128W, strain TEP1, hits give low values 1.04 | S. cerevisiae deletion strains, locus YNL209W, strain ssb2, hits give low values 0.997 | S. cerevisiae deletion strains, locus YNL233W, strain BNI4, hits give low values 1.01 | S. cerevisiae deletion strains, locus YNL248C, strain rpa49, hits give low values 1.01 | S. cerevisiae deletion strains, locus YNL250W, strain rad50, hits give low values 1 | S. cerevisiae deletion strains, locus YNL271C, strain bni1, hits give low values 1.01 | S. cerevisiae deletion strains, locus YNL298W, strain CLA4, hits give low values 1.01 | S. cerevisiae deletion strains, locus YNL307C, strain MCK1, hits give low values 0.985 | S. cerevisiae deletion strains, locus YNL322C, strain KRE1 (second series), hits give low values 0.983 | S. cerevisiae deletion strains, locus YNR049C, strain mso1, hits give low values 0.993 | S. cerevisiae deletion strains, locus YNR052C, strain pop2, hits give low values 0.975 | S. cerevisiae deletion strains, locus YOL006C, strain TOP1, hits give low values 1.05 | S. cerevisiae deletion strains, locus YOL012C, strain htz1 0.955 | S. cerevisiae deletion strains, locus YOL147C, strain pex11, hits give low values 0.982 | S. cerevisiae deletion strains, locus YOR001W, strain rrp6, hits give low values 1.01 | S. cerevisiae deletion strains, locus YOR061W, strain CKA2, hits give low values 1.01 | S. cerevisiae deletion strains, locus YOR069W, strain VPS5, hits give low values 1.01 | S. cerevisiae deletion strains, locus YOR070C, strain gyp1, hits give low values 0.987 | S. cerevisiae deletion strains, locus YOR080W, strain dia2, hits give low values 0.996 | S. cerevisiae deletion strains, locus YOR083W, strain WHI5, hits give low values 0.98 | S. cerevisiae deletion strains, locus YOR106W, strain vam3, hits give low values 1.01 | S. cerevisiae deletion strains, locus YOR136W, strain idh2, hits give low values 0.995 | S. cerevisiae deletion strains, locus YOR144C, strain elg1, hits give low values 0.99 | S. cerevisiae deletion strains, locus YOR184W, strain ser1, hits give low values 0.998 | S. cerevisiae deletion strains, locus YOR265W, strain rbl2, hits give low values 1 | S. cerevisiae deletion strains, locus YOR270C, strain vph1, hits give low values 0.968 | S. cerevisiae deletion strains, locus YOR290C, strain snf2, hits give low values 0.974 | S. cerevisiae deletion strains, locus YOR316C, strain cot1, hits give low values 0.977 | S. cerevisiae deletion strains, locus YPL051W, strain arl3, hits give low values 1 | S. cerevisiae deletion strains, locus YPL078C, strain atp4, hits give low values 0.995 | S. cerevisiae deletion strains, locus YPL106C, strain sse1, hits give low values 0.978 | S. cerevisiae deletion strains, locus YPL240C, strain hsp82, hits give low values 0.993 | S. cerevisiae deletion strains, locus YPL241C, strain CIN2, hits give low values 1 | S. cerevisiae deletion strains, locus YPR119W, strain clb2, hits give low values 0.982 | S. cerevisiae deletion strains, locus YPR141C, strain kar3, hits give low values 0.993 | S. cerevisiae deletion strains, locus YPR163C, strain tif3, hits give low values 0.981 | S. cerevisiae deletion strains, locus YPR167C, strain met16, hits give low values 0.984 | S. cerevisiae deletion strains, strain wtn01, hits give low values 1.05 | S. cerevisiae strains, strain wild type, hits give low values 1.01

From PubChem BioAssay AID1159580 (chemical genetic matrix, 2015)
